Screens (PubChem BioAssay)
aSyn 5UTR act – Activators via SNCA 5'UTR binding, MLPCN; alpha-synuclein 5'UTR reporter, activators screen; activity score, % (tested at 7.5 µM), hits read low; 7.1% of 300,000 active; AID 1814, 2009; in the data active = activity score below about -60%
The depositor's hits bear a star. A selection follows.

SMILES | aSyn 5UTR act
Oc1oc(-c2ccccc2)nc1/C=N/c1nccs1 | -86.1*
O=C(CSc1ncc(-c2ccccc2)[nH]1)Nc1ccccc1F | -125.9*
COc1ccc(NC(=O)c2cc3sccc3n2Cc2ccc(F)cc2)cc1OC | -75.8*
O=C1CC(c2cc(-c3ccccc3)no2)C1 | -98.9*
c1ccc(Nc2nc(-c3ccccc3)ns2)cc1 | -144.2*
NNC(=O)c1cc2sccc2s1 | -79.5*
Cc1oc2c(c1C(=O)c1ccccc1)C(=O)C(=O)c1ccccc1-2 | 126.8
O=C(Nc1csc(Cl)c1)c1ccccc1 | -160.6*
CCOC(=O)c1ccc(NC(=O)Nc2ncccc2C)cc1 | -102.4*
C=CCn1c(C)cc(C(=O)COC(=O)c2ccc(N)c([N+](=O)[O-])c2)c1C | -142.3*
N#Cc1ccccc1NC(=O)c1ccc2c(c1)OCCO2 | -94.4*
O=C(c1ccc(-c2ccc(Cl)cc2Cl)o1)N1CCOCC1 | -103.8*
CC1CCc2c(sc(NC(=O)COC(=O)C3CCCO3)c2C#N)C1 (stereo not given) | -68.4*
CCOC(=O)c1sc(Nc2ccccc2Cl)nc1C | -183.8*
COc1ccc(-c2nnc(SCC(=O)c3ccc[nH]3)n2-c2ccccc2)cc1 | -70.2*
CCc1cc(C(=O)Nc2ccccc2)cs1 | -134.4*
CC1CCN(c2ccc(NC(=O)c3cccnc3Cl)cc2)CC1 | -69.1*
O=C1c2ccccc2S(=O)(=O)N1CC1CC(c2ccccc2)=NO1 (stereo not given) | -143.7*
CC(C)(C)c1ccc(C(=O)Nc2cccc3c(=O)[nH][nH]c(=O)c23)cc1 | -68.1*
CC(C)c1ccc(-n2c(-c3ccccc3)c[n+]3c2CCc2ccccc2-3)cc1 | 78.2
COc1cccc(C(=O)Nc2ccc(-c3nc4ccccc4o3)c(O)c2)c1 | -115.3*
CCCc1nc2oc3ccccc3c(=O)c2c(=O)n1-c1ccccc1 | -153.3*
CC(=O)Nc1ccc2nc(NC(=O)COc3ccccc3)sc2c1 | -64.4*
O=C1CCC2S/C(=C/Nc3ccc(C(F)(F)F)cc3)C(=O)N12 (stereo not given) | 99.4
O=C(Nc1ccc(CN2CCOCC2)cc1)c1ccc(Cl)cc1 | -207.4*
SMILES | aSyn 5UTR act
COc1cc(/C=N/Nc2nc3ccccc3o2)cc(OC)c1O | -86.2*
COC(=O)C(Cc1ccc(O)cc1)N1Cc2ccccc2C1=O (stereo not given) | -144.4*
N/C(=N\OC(=O)Cc1ccc(Cl)cc1)c1ccccn1 | -153.7*
Cc1ccc(C)c(OCc2cc(C(=O)N3C[C@@H](C)O[C@@H](C)C3)no2)c1 | -130.8*
CCC1CCCCN1CCCNC(=O)c1ccc2nc(N3CCCCC3)sc2c1 (stereo not given) | -280.1*
CCc1cc(CNC(=O)CCc2nnc(CCCc3ccccc3)o2)on1 | -129.1*
C/C(=N\Nc1ncnc2sc(C)c(C)c12)c1ccccn1 | 104.9
CCOC(=O)c1sc(N/N=C/c2cccc(C)c2)nc1C | -175.3*
C/C(=N\Nc1ccc(F)cc1F)c1cccs1 | -87.6*
Fc1ccccc1/C=N/Nc1ccc(Cl)nn1 | -109.7*
O=C(NC(=O)c1ccccc1)Nc1ccc(-c2cnco2)cc1 | -143.4*
O=C(N/N=C/c1ccc(-c2cccc([N+](=O)[O-])c2)o1)c1cccs1 | -118.4*
COc1ccccc1NC(=O)/C=C/c1ccc2c(c1)OCO2 | -166.6*
O=C(C#Cc1ccccc1)Nc1cccc(F)c1 | -383.2*
COc1ccc(-c2cc(C(=O)N3CCN(c4ccccc4)CC3)no2)cc1 | -156.1*
CC(=O)N1CCN(S(=O)(=O)c2cccc(C(=O)Nc3ccc(C)cn3)c2)CC1 | -71.4*
COc1cccc(NC(=O)c2sc3nc4n(c(=O)c3c2C)CCC4)c1 | -113.5*
CC(=O)c1ccc(Oc2ncnc3sccc23)cc1 | -147.8*
Fc1ccccc1-c1ccc(/C=N/Nc2nc3ccccc3[nH]2)o1 | -216.8*
COc1ccc(C(=O)Nc2ccc(S(=O)(=O)N(C)c3ccccc3)cc2)cc1 | -73.6*
O=C(COc1ccc2c3c(c(=O)oc2c1)CCC3)N1CCCCC1 | -81.7*
COc1ccc(Cl)c2c1[nH]c1nc(SCc3ccccn3)nnc12 | -105.7*
O=C(NCCCc1ccccc1)c1ccc(Br)o1 | -62.2*
CCOc1ccc(C(=O)Nc2ccc3nc(N4CCN(CC)CC4)cc(C)c3c2)cc1 | 66.5
C=CCNc1nc(-c2ccc([N+](=O)[O-])cc2)cs1 | -182.2*
SMILES | aSyn 5UTR act
COc1ccc(NC(=O)CSc2ccc3c4c(cccc24)C(=O)c2ccccc2-3)cc1 | -65.5*
Cc1c(Cl)cccc1NC(=O)c1cc(-c2ccccc2O)n[nH]1 | -206.2*
Nc1cc(Cl)nc(N/N=C/c2c(O)ccc3ccccc23)n1 | -161.8*
Clc1cccc(Cl)c1/C=C/c1nc2ccccc2[nH]1 | -149.2*
CCOc1ccc(NC(=O)Cn2ncc3ccccc32)cc1 | -129.3*
COc1ccc(OC)c(Nc2cc(-c3ccccc3)nc(N)n2)c1 | 67.8
CS(=O)(=O)c1nc(S(=O)(=O)c2ccc(Cl)cc2)c(N2CCC3(CC2)OCCO3)s1 | -156.1*
C/C(=N\NC(=O)c1ccc(CN2CCOCC2)cc1)c1ccc(NC(=O)c2ccccc2)cc1 | -76.5*
O=C(/C=C/Nc1cccc(O)c1)c1ccccc1 | -180.5*
S=C(Nc1ccc2c(c1)OCO2)Nc1ccc2c(c1)OCO2 | -107.3*
O=C1S/C(=C\C=C\c2ccco2)C(=O)N1c1ccccc1 | -216.6*
O=C(Nc1ccc2nc3ccccc3nc2c1)c1ccccc1 | -96.6*
NNC(=O)c1[nH]c2ccc(Cl)cc2c1-c1ccccc1 | 77.0
C/C(CC(=O)NC1CCCCC1)=N\NC(=O)c1ccccn1 | -132.3*
COc1ccc(-c2ccc(-c3noc(-c4ccco4)n3)c(OC)n2)cc1 | -125.7*
N/C(=N\OC(=O)c1cccc(F)c1)c1ccccc1 | -331.0*
COCCSc1nnc(NC(=O)c2ccc3c(c2)OCO3)s1 | -118.2*
COc1cccc(OCc2nc3ncc(Br)cc3[nH]2)c1 | -77.1*
COc1ccc(/C(N)=N/OC(=O)c2cccc([N+](=O)[O-])c2)cc1 | -129.2*
CC(C)c1ccc(Nc2nnc(SCC(=O)Nc3ncc(S(=O)(=O)c4ccc([N+](=O)[O-])cc4)s3)s2)cc1 | -66.5*
CN(C)c1ccc(N=Cc2nc(-c3ccccc3)oc2OC(=O)c2cccc(Cl)c2)cc1 | -145.6*
CCCCN=C1NN=C(c2cccc([N+](=O)[O-])c2)CS1 | -67.9*
CC1CCN(C(=O)c2ccc3c(Cl)c4c(nc3c2)CCCC4)CC1 | -70.5*
CN(C)/C=C/C(=O)c1ccc(-c2ccc(Cl)cc2Cl)o1 | -106.2*
Clc1cccc2sc(N3CCOCC3)nc12 | -63.5*
SMILES | aSyn 5UTR act
CCCNS(=O)(=O)c1cccc(C(=O)OCc2cc(=O)oc3cc(OC)ccc23)c1 | -96.6*
O=C(Nc1ccc(N2CCOCC2)c(Cl)c1)c1ccc2c(c1)OCCO2 | -92.8*
Cc1ccc(C(=O)NCc2ccccn2)c(Cl)c1 | -92.0*
COc1ccc(C(=O)Nc2cc3c4c(c2)CC(=O)N4CCC3)c(OC)c1 | -90.3*
CCOC(=O)Cc1csc(-n2sc3ccccc3c2=O)n1 | -88.7*
O=C(N/N=C/C=C/c1ccccc1)c1cc2c(ccc3ccccc32)o1 | -80.0*
Cc1cccc2c(=O)c(C(=O)NCc3cccs3)c[nH]c12 | -110.4*
O=C(COc1ccccc1)Nc1nccs1 | -99.9*
Nc1cc(C2CCCC2)nn1-c1ccccc1 | -128.0*
Cc1ccc(C(=O)Nc2nc(=O)n(C(=O)c3ccccc3Cl)s2)cc1 | -104.2*
CSc1ccccc1-c1nnc(-c2ccc(Cl)c(Cl)c2)o1 | -98.1*
Cc1ccc(C)c(NC(=S)N=Nc2c(O)n(C)c3ccc(S(=O)(=O)N4CCOCC4)cc23)c1 | 77.8
O=C(/C=C/c1ccc2c(c1)OCCCO2)c1ccccc1O | -311.3*
